# Shown is part of a subset that was picked to be rich in the strongest signals.
# Tests used:
# Assay in all cases: glycan array binding signal (z-score within array); higher = stronger binding
# Conditions in all cases: glycan notation: IUPAC condensed, linker removed
# [1] = target: Fuc(a1-2)Gal(b1-3)GalNAc(b1-3)Gal(a1-4)Gal(b1-4)Glc
# Summary of the method: (§1)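 Arrays were curated from the Consortium for Functional Glycomics database, 3228 in total, and kept only where the protein sequence was available. Binding is expressed as a within-array Z-score. This score was averaged across arrays of the same protein sequence at different concentrations or buffers and across linkers, and negative values can be read as non-binding.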
# [2] = target: Fuc(a1-2)Gal(b1-3)GlcNAc(b1-3)[Gal(b1-4)GlcNAc(b1-6)]Gal(b1-4)Glc
# Summary of the method: as §1
# [3] = target: Fuc(a1-2)Gal(b1-4)GlcNAc(b1-2)Man
# Summary of the method: as §1
# [4] = target: Fuc(a1-2)Gal(b1-4)[Fuc(a1-3)]GlcNAc(b1-2)[Fuc(a1-2)Gal(b1-4)[Fuc(a1-3)]GlcNAc(b1-4)]Man(a1-3)[Fuc(a1-2)Gal(b1-4)[Fuc(a1-3)]GlcNAc(b1-2)Man(a1-6)]Man(b1-4)GlcNAc(b1-4)GlcNAc
# Summary of the method: as §1
# [5] = target: Fuc(a1-2)Gal(b1-4)[Fuc(a1-3)]GlcNAc(b1-3)[Neu5Ac(a2-6)Gal(b1-4)GlcNAc(b1-6)]Gal(b1-4)Glc
# Summary of the method: as §1
# [6] = target: Fuc(a1-2)Gal6S(b1-3)GlcNAc6S
# Summary of the method: as §1
# [7] = target: Fuc(a1-2)[Gal(a1-3)]Gal(b1-3)GlcNAc(b1-2)Man(a1-3)[Fuc(a1-2)[Gal(a1-3)]Gal(b1-3)GlcNAc(b1-2)Man(a1-6)]Man(b1-4)GlcNAc(b1-4)GlcNAc
# Summary of the method: as §1
# [8] = target: Fuc(a1-2)[Gal(a1-3)]Gal(b1-4)GlcNAc(b1-2)Man
# Summary of the method: as §1
# [9] = target: Fuc(a1-2)[GalNAc(a1-3)]Gal(b1-3)GlcNAc(b1-6)GalNAc
# Summary of the method: as §1
# [10] = target: Fuc(a1-2)[GalNAc(b1-3)]Gal
# Summary of the method: as §1
# [11] = target: Fuc(a1-3)[Gal(b1-4)]GlcNAc(b1-2)Man
# Summary of the method: as §1
# [12] = target: Fuc(a1-3)[Gal(b1-4)]GlcNAc(b1-6)GalNAc
# Summary of the method: as §1
# Gal(a1-2)Gal = target: Gal(a1-2)Gal
# Summary of the method: as §1
# Gal(a1-3)Gal(b1-3)GlcNAc = target: Gal(a1-3)Gal(b1-3)GlcNAc
# Summary of the method: as §1
# Gal(a1-4)Gal(b1-4)GlcNAc = target: Gal(a1-4)Gal(b1-4)GlcNAc
# Summary of the method: as §1
# [13] = target: Gal(b1-3)GalNAc(b1-4)Gal(b1-4)Glc
# Summary of the method: as §1
# [14] = target: Gal(b1-3)GalNAc(b1-4)[Neu5Ac(a2-3)]Gal(b1-4)Glc
# Summary of the method: as §1
# [15] = target: Gal(b1-3)GlcNAc(b1-2)Man(a1-3)[Gal(b1-3)GlcNAc(b1-2)Man(a1-6)]Man(b1-4)GlcNAc(b1-4)[Fuc(a1-6)]GlcNAc
# Summary of the method: as §1
# [16] = target: Gal(b1-3)GlcNAc(b1-6)[Gal(b1-3)]GalNAc
# Summary of the method: as §1
# Gal(b1-3)GlcNAc6S = target: Gal(b1-3)GlcNAc6S
# Summary of the method: as §1
# [17] = target: Gal(b1-4)GlcNAc(b1-2)Man(a1-3)Man(b1-4)GlcNAc(b1-4)GlcNAc
# Summary of the method: as §1
# [18] = target: Gal(b1-4)GlcNAc(b1-3)Gal(b1-4)GlcNAc(b1-3)Gal(b1-4)GlcNAc(b1-2)[Gal(b1-4)GlcNAc(b1-3)Gal(b1-4)GlcNAc(b1-3)Gal(b1-4)GlcNAc(b1-6)]Man(a1-6)[Gal(b1-4)GlcNAc(b1-3)Gal(b1-4)GlcNAc(b1-3)Gal(b1-4)GlcNAc(b1-2)Man(a1-3)]Man(b1-4)GlcNAc(b1-4)[Fuc(a1-6)]GlcNAc
# Summary of the method: as §1
# [19] = target: Gal(b1-4)GlcNAc(b1-3)Gal(b1-4)GlcNAc(b1-3)Gal(b1-4)GlcNAc(b1-3)Gal(b1-4)GlcNAc(b1-3)Gal(b1-4)GlcNAc(b1-2)Man(a1-3)[Gal(b1-4)GlcNAc(b1-3)Gal(b1-4)GlcNAc(b1-3)Gal(b1-4)GlcNAc(b1-3)Gal(b1-4)GlcNAc(b1-3)Gal(b1-4)GlcNAc(b1-2)Man(a1-6)]Man(b1-4)GlcNAc(b1-4)GlcNAc
# Summary of the method: as §1
# [20] = target: Gal(b1-4)GlcNAc(b1-3)Gal(b1-4)GlcNAc(b1-3)Gal(b1-4)GlcNAc(b1-3)Gal(b1-4)GlcNAc(b1-3)Gal(b1-4)GlcNAc(b1-3)Gal(b1-4)GlcNAc(b1-2)Man(a1-3)[Gal(b1-4)GlcNAc(b1-3)Gal(b1-4)GlcNAc(b1-3)Gal(b1-4)GlcNAc(b1-3)Gal(b1-4)GlcNAc(b1-3)Gal(b1-4)GlcNAc(b1-3)Gal(b1-4)GlcNAc(b1-2)Man(a1-6)]Man(b1-4)GlcNAc(b1-4)GlcNAc
# Summary of the method: as §1
# [21] = target: Gal(b1-4)GlcNAc(b1-3)Gal(b1-4)GlcNAc(b1-3)[Gal(b1-4)GlcNAc(b1-3)Gal(b1-4)GlcNAc(b1-6)]GalNAc
# Summary of the method: as §1
binder,measurement,setting,value
GS7807F-bth-514-18-514 (Bacteroides thetaiotaomicron) (protein) AGSCTGNFEEYNTNQFQIHEADPSTLMKSMIETIVNIQQNDSQMMDQMVGQLGGYLTCANVWSGTNFGTFNQSDAWNAGPWNTNFEKIYGNFFQIQEATNESGHYYAFARMIRAITMLRVADCYGPMPYSQVKKGNFYVAYDTEEQVYKNIMEDFASAANVLYNYYKDTNGNAPLASNDPVFSGNYANWARLANSMRLRVAIRISTAYPEMAKENAEAAASHEAGLIEANNDNAMMDCGSQTNPYQLAAVSWGDLRVNANIVDYMNGYGDPRMSKYFNHSTFTGHTQEYVGMRSGEDGFAKSDVAGYSIPAITGTSKLLVFCAAETAFLRAEGKLKNWSVGNKSAKEYYEEGIKLSMEQYGTTMPDNYLTNTEKPTVSHNNDPRGHAYTISNTVAVAWNDNNEEENLQRIITQKWIANYPLGLEAWAEYRRTGYPELYPCIDNLSPSGVDSKRGMRRLRFPYTEVQNNHSNYQQGVSYLKNGGPDNEATDLSWGKTN,glycan array binding signal (z-score),[1],-0.883
same,glycan array binding signal (z-score),[2],-0.372
same,glycan array binding signal (z-score),[3],-0.353
same,glycan array binding signal (z-score),[4],-0.286
same,glycan array binding signal (z-score),[5],-0.798
same,glycan array binding signal (z-score),[6],-0.358
same,glycan array binding signal (z-score),[7],0.454
same,glycan array binding signal (z-score),[8],-0.295
same,glycan array binding signal (z-score),[9],-0.854
same,glycan array binding signal (z-score),[10],3.2
same,glycan array binding signal (z-score),[11],-0.562
same,glycan array binding signal (z-score),[12],-0.328
same,glycan array binding signal (z-score),Gal(a1-2)Gal,-0.45
same,glycan array binding signal (z-score),Gal(a1-3)Gal(b1-3)GlcNAc,0.018
same,glycan array binding signal (z-score),Gal(a1-4)Gal(b1-4)GlcNAc,0.384
same,glycan array binding signal (z-score),[13],0.212
same,glycan array binding signal (z-score),[14],3.23
same,glycan array binding signal (z-score),[15],0.491
same,glycan array binding signal (z-score),[16],1.38
same,glycan array binding signal (z-score),Gal(b1-3)GlcNAc6S,2.12
same,glycan array binding signal (z-score),[17],0.202
same,glycan array binding signal (z-score),[18],3.25
same,glycan array binding signal (z-score),[19],4.26
same,glycan array binding signal (z-score),[20],3.26
same,glycan array binding signal (z-score),[21],3.96

# From the supplement of paper PMC8728848
